Experimental data as given in ChEMBL document CHEMBL3988442, “University of Dundee, Small-Polar-MMV Screening Library” (2021).
Screen size: about 48,000 compounds; about 13,000 (27%) showed an effect of 50% or more. Some of the results follow.

Test system: Wolbachia pipientis
Assay: Anti-Wolbachia Cell-Based Screen
Assay type: functional
Design: scale not given: in the data most compounds retested in dose-response had high values
Settings: 5 µM

SMILES	Percent Effect
CCS(=O)(=O)N1CCC(c2nccn2Cc2ccncc2)CC1	17.72%
Cc1cn2nc(N3CCCN(Cc4noc(C)n4)CC3)sc2n1	4.27%
CCn1ncc2c1NC(=O)CC2c1cnc(-c2ccccn2)nc1 (centres undefined)	-2.059%
Cc1noc(C)c1-c1cccc(CC2CCN(C(=O)CN)C2)n1 (centres undefined)	128.9%
O=C(NCCCn1cccn1)NCC(c1ccco1)N1CCCC1 (centres undefined)	116.5%
Cc1ccc(NC2CCN(C(=O)c3cnc(C)s3)CC2)nn1	-2.09%
Cc1ccc(CN2CCOCS2(=O)=O)cc1F	130.8%
CNC(=O)c1cc2c(nc1NCC(C)C)CCN(CC1CC1)CC2.O=C(O)C(F)(F)F.O=C(O)C(F)(F)F	9.792%
O=C(O)c1cccc(CN2CCCC(c3ccn[nH]3)C2)c1 (centres undefined)	109.3%
Cn1cnnc1C1CCCN(C(=O)c2ccccc2Cl)C1 (centres undefined)	1.344%
Cc1ccc(CN2CCCC(c3nnc(CN4CCCCC4)n3C)C2)s1 (centres undefined)	9.152%
CC(C)C1SCC(=O)Nc2c1cnn2-c1ccc(Cl)cc1F (centres undefined)	70.31%
CC(=O)N1N=C(c2ccccc2)OC1C(=O)NCCC1=CCCCC1 (centres undefined)	-1.689%
O=C(NCc1nnnn1-c1ccccc1)c1ccc(C2CCCO2)s1 (centres undefined)	107.3%
CCc1nc(N)nc(NCCC(=O)N2CCCC2)c1C	9.291%
Cc1cc(C)nc(NCc2cc3n(n2)CCCN(C(=O)C2CCC2)C3)n1	104.2%
Cn1cccc1C(=O)NCc1cn2c(n1)CN(Cc1cccnc1)CC2.O=C(O)C(F)(F)F.O=C(O)C(F)(F)F	-5.868%
CCS(=O)(=O)N1CCC2(CCCN(c3ncc(F)cn3)C2)C1 (centres undefined)	-3.984%
COCCN1CCc2ncnc(NC(C)C)c2CC1.O=C(O)C(F)(F)F	87.2%
Cn1cc(CN2C[C@@H]3COC[C@]3(CNC(=O)c3ccsc3)C2)cn1.O=C(O)C(F)(F)F	-12.06%
O=C(c1ccc(-n2cncn2)cc1)N1CCN(c2cnccn2)CC1	-5.785%
Cc1cc(C)n(CC(C)NC(=O)C2(c3ccc(F)cc3)CC2)n1 (centres undefined)	-1.516%

SMILES	Percent Effect
Cc1nn(CC(=O)N2CCN(Cc3cnn(C)c3C)CC2)cc1Cl	97.92%
O=C(Cc1csc(N2CCNC2=O)n1)NC1(c2ccccc2)CCC1	3.065%
Cc1ncc(CNC(=O)Nc2cc(C(F)(F)F)c[nH]c2=O)s1	-11.29%
CN(Cc1cccnc1)C[C@H]1CC[C@@H](Cc2ccc3c(cnn3C)c2)O1	-1.235%
O=C(NCC1CCCN1Cc1ccccc1)NCC1(O)CCC1 (centres undefined)	10.62%
O=C(O)c1c[nH]c2cc(NS(=O)(=O)c3cccc(Cl)c3F)ccc12	-1.912%
O=C(NC1CCN(c2nccs2)CC1)c1cccs1	-6.975%
CCN(C)c1ncnc2c1CCN(C(=O)c1ccoc1C)CC2.O=C(O)C(F)(F)F	0.8996%
COc1ncc(C2(O)CCN(Cc3cccs3)CC2)c(OC)n1.Cl	-7.48%
Cc1nc(C(C)(C)C)sc1C(=O)NCCn1cccn1	3.617%
CCCNC(=O)C(C)NC(=O)CCc1ccccc1Br (centres undefined)	-13.88%
CCOc1cc(CNC(C)c2ccc(F)cc2)ccn1 (centres undefined)	-5.561%
CCSCCNC(=O)c1ccc(S(=O)(=O)N2C[C@@H]3C[C@H]2CN3)cc1	-8.721%
CC(NC(=O)c1ccoc1)C(=O)N(C)Cc1cccc(C(F)(F)F)c1 (centres undefined)	12.38%
Cc1cc(CNC(=O)N2CCCN(Cc3ccccc3)CC2)no1	3.243%
CCOc1ccc(C(=O)N2C[C@H]3CC[C@@H]2CN(C)C3)cc1OCC	-32.38%
Cc1occc1C(=O)N1CCCS1(=O)=O	102.9%
O=C(c1ccc2c(c1)[nH]c(=O)n2C1CCCC1)N1CC(O)C1	-1.674%
CCOc1ccccc1-c1noc(CN(C)Cc2cnn(C)c2)n1	-16.57%
Cc1cc(CN2C[C@H]3CC[C@@H]2CN(Cc2c(C)noc2C)C3)ccc1F	-0.5585%
Cc1nc(C2CCCN(C(=O)CCCn3cccn3)C2)no1 (centres undefined)	10.77%
Cc1cccc(OC2CN(C(=O)c3cnn(C)c3)C2)c1	-4.108%
